# TDP1 cell noCPT = qHTS for Inhibitors of human tyrosyl-DNA phosphodiesterase 1 (TDP1): qHTS in cells in absence of CPT; AID 686978, 2013; Potency, µM (highest dose often 46.2 µM), for the others: at the top dose activity change, negative = growth inhibition, actives largely listed as inhibitors; DT40 Tdp1-/- hTDP1 cells, no CPT, ATP luminescence, 48 h; actives 15% (n = 420,000); note: nearly all actives have a fitted effect of over 55% in size
#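 Chicken DT40 Tdp1-/- cells stably complemented with human TDP1 were seeded at 400 cells/well with DMSO in place of 20 nM camptothecin. After compound pinning, cells grew at least 48 hr at 37 °C; viability read by CellTiter-Glo luminescence.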
# Gal4-VP16 FLuc = Gal4-VP16 reporter inhibition counter-screen. Drosophila S2 Gal4-VP16 UAS-luciferase, luminescence, 20 h. Potency, µM (doses to about 53.6 µM), without a hit: at the highest dose activity, negative = inhibition, hits mostly inhibitors. actives 3.5% (n = 310,000);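 note: Gal4-VP16 expression switched on by copper sulfate through the metallothionein promoter; nearly all actives have a fitted effect of over 50% in size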
# TDP1 cell CPT = growth inhibition of DT40 Tdp1-/-;hTDP1 cells with camptothecin (screen for TDP1 inhibitors). actives 12% (n = 420,000). Potency, µM (series often up to 46.2 µM), inactives show at the top dose activity change, negative = growth inhibition, usual class: inhibitors. chicken DT40 Tdp1-/-;hTDP1 cells + 20 nM CPT, ATP luminescence, 48 h. AID 686979; note: nearly all actives have a fitted effect of over 55% in size
#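 Chicken DT40 Tdp1-/- cells complemented with human TDP1, 400 cells/well, exposed to compounds plus 20 nM camptothecin for at least 48 h at 37 C; viability read as ATP content by CellTiter-Glo luminescence.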
# RORgamma inh = ROR gamma (mouse) transcription inhibition | P51450 | Drosophila S2 Gal4-RORgamma UAS-luciferase reporter, 20 h | Potency, µM (top dose mostly 53.6 µM), without a hit: at the highest dose activity change, negative = inhibition, usual class: inhibitors | actives 5.4% (n = 310,000); note: nearly all actives have a fitted effect of over 60% in size
#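 ROR gamma transcriptional activity was tracked as Gal4-UAS luciferase output in stably transfected Drosophila Schneider cells, with compound added 1 hr before 700 uM copper sulfate induction and a 20 hr ambient-temperature incubation.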
# ELG1 repair inh = ELG1-dependent DNA repair inhibition; HEK293T ELG1-luciferase reporter, luminescence, 16 h; DNA damage induced by 5-fluorouridine; Potency, µM (top dose mostly 46.1 µM), for inactives: at the top dose activity change, negative = inhibition, actives largely listed as inhibitors; actives 2.3% (n = 330,000); AID 504467; note: nearly all actives have a fitted effect of over 55% in size
#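 Cells (2,000 per well) received 5-fluorouridine plus test compound or DMSO and were incubated 16 hr at 37 °C, 5% CO2. Luciferase activity was read by luminescence 30 min after ONE-Glo addition; signal suppression marked inhibition of damage-induced ELG1 function.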
# ALOX12 inh = ALOX12 (human) lipoxygenase inhibition. P18054. Potency, µM (top dose mostly 108 µM), for inactives: at the highest dose activity change, negative = inhibition, hits mostly inhibitors. purified 12hLO, xylenol orange hydroperoxide absorbance. AID 1671190. actives 1.1% (n = 580,000)
# Target sequence (P18054 whole entry, looked up): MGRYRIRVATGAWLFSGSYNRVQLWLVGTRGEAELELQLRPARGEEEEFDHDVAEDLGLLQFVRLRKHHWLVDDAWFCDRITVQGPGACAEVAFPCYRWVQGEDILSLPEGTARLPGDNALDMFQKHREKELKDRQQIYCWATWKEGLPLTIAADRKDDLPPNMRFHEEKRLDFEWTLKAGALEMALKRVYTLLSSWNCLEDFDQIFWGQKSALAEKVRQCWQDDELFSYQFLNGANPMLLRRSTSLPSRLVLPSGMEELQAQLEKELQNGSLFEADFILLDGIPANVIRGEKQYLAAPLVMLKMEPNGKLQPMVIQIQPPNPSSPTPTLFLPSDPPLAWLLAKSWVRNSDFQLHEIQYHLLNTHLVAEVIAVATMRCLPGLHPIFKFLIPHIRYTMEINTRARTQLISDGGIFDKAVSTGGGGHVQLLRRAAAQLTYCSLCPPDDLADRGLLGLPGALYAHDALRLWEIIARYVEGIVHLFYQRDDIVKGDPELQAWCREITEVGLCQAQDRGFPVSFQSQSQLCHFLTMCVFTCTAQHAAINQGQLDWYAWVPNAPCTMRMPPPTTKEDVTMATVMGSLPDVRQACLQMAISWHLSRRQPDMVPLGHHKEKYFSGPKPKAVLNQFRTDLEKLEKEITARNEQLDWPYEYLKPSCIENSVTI
#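 Purified human 12hLO at 150 nM in 25 mM Hepes, 0.01% Triton X-100, pH 7.0, preincubated 15 min at room temperature with compound. Reaction started with 40 uM arachidonic acid, 30 min at room temperature. Hydroperoxide measured by Fe-xylenol orange, 573/405 nm absorbance ratio.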
# An asterisk follows results filed as active; u = inconclusive; x = no result shown; [ ] = another dose, or the depositor's remark. Compounds with a hit are over-represented: about 15% of the library has one in this group of screens. Calls come from the whole dose curve; as a rule, active = well fitted curve in the direction sought with a large enough effect; inconclusive = small, poorly fitted or top-dose-only effect, or another doubt; inactive = no such curve, though single readings can be large; an effect the other way counts as inactive or inconclusive. % is set by controls: 0 for no effect and ±100 for the full control effect; potency is the fitted concentration of half-maximal effect.
SMILES,TDP1 cell noCPT,Gal4-VP16 FLuc,TDP1 cell CPT,RORgamma inh,ELG1 repair inh,ALOX12 inh
CC(OC(=O)c1cc(-c2cccnc2)nc2ccccc12)C(=O)Nc1ccc2ccccc2c1 (configuration not stated),18µM*,-7%,u,u,18µM*,-34%
Cc1ccc(C)c(N2CCN(C(=O)CCc3nc(-c4ccccc4C(F)(F)F)no3)CC2)c1,u,x,u,x,u,0%
OCC1CCN(CCCOCCc2ccccc2)CC1,x,x,x,x,x,23%
Cc1ccc(NC(=S)Nc2ccc(Br)cc2)cc1,u,u,-22%,7.9µM*,0%,-7%
COc1ccc(-c2nc(-c3ccccn3)ncc2S(C)(=O)=O)cc1,-1%,8%,5%,-21%,-9%,6%
CC(C)(C)C(=O)CSc1nnc(COc2ccccc2Cl)n1C1CC1,x,x,x,x,x,52%
CCn1c(=O)n(CC)c2cc(N3CCCC3)c(NC(=O)c3ccccc3F)cc21,12µM*,12%,18µM*,-4%,u,27%
CNC(=O)C1(N2CCC[C@H]2C(=O)N2CCOCC2)CCCCC1,x,x,x,x,x,7%[176 µM]
O=C(CSc1ncnc2sc(-c3ccccc3)cc12)NC1CCS(=O)(=O)C1 (configuration not stated),15µM*,4%,-52%,u,-29%,-5%
CCCCN(CC)CCCNC(=O)Cn1ncc2c3ccccc3n(Cc3ccccc3F)c2c1=O,12µM*,x,13µM*,x,x,u
COc1ccc(Cl)cc1NC(=S)NCc1ccco1,12%,u,-7%,18µM*,17%,-14%
COc1ccc(-c2noc(C3CCCN(C(=O)c4ccccc4OC)C3)n2)cc1 (configuration not stated),15µM*,1%,u,u,-8%,10%
CC(=O)N1N=C(c2ccc(Cl)cc2)CC1c1ccco1 (configuration not stated),u,24%,16µM*,0%,u,0%
COCCO[C@H]1C(=O)N(C2CCN(Cc3c[nH]c4ccccc34)CC2)[C@H]1c1ccncc1,x,x,x,x,x,39%
Cc1ccc(Cl)cc1N1CCN(C(=O)c2cnn(C)c2C2CCN(C(=O)OC(C)(C)C)CC2)CC1,5.8µM*,x,6.5µM*,x,x,0%
O=C(N/N=C/c1ccc(O)cc1)c1[nH]c2ccc(Br)cc2c1-c1ccccc1,2.9µM*,u,3.7µM*,3%,-3%,-12%
O=C(COC(=O)C12CC3CC(CC(C3)C1)C2)Nc1ccc(Cl)cc1[N+](=O)[O-],x,x,x,x,x,35%
COc1ccc(C2NC(=O)c3ccccc3N2)cc1OC (configuration not stated),-21%,3%,-21%,6%,u,u
CCOC(=O)c1cccc(NC(=O)c2cnn(-c3ccccc3)c2-n2cccc2)c1,21µM*,x,26µM*,x,x,-8%
Cc1cccc(NS(=O)(=O)c2ccc3c(c2)CCCN3C(=O)C2CCC2)c1C,u,x,21µM*,x,x,-45%
Cc1ccc(-c2cnc(CCC(=O)NCC(c3cccc(F)c3)N(C)C)o2)cc1 (configuration not stated),x,x,x,x,x,-8%
COc1ccc(CNC(=O)CCCc2nnc3n(CCC(C)C)c(=O)c4sccc4n23)cc1,18µM*,x,18µM*,x,x,0%
C=C(C)CCC1(C)NC(=O)N(c2ccccc2)N1 (configuration not stated),-18%,0%,-2%,2%,u,u
O=C(O)c1ccc(-n2nc(C(F)(F)F)c3c2CCCC3)cc1,14%,22%,4%,u,17%,-5%
O=C(Cc1ccc(C(F)(F)F)cc1)Nc1ccc(F)cc1Cl,x,x,x,x,x,7%
SMILES,TDP1 cell noCPT,Gal4-VP16 FLuc,TDP1 cell CPT,RORgamma inh,ELG1 repair inh,ALOX12 inh
COc1cccc(CCNC(=O)c2c(O)nc3c(C)cccn3c2=O)c1,u,x,18µM*,x,x,-12%
COc1cc(C2c3cc4c(cc3OC(N3CCCCC3)C2C)OCO4)cc(OC)c1O (configuration not stated),u,x,u,x,x,-16%
CCCOc1cccc(C(=O)Nc2cc(-c3ccccc3)no2)c1,u,x,12µM*,x,x,u
CCOC(=O)C1=C(C)N=c2s/c(=C/c3cccc([N+](=O)[O-])c3O)c(=O)n2C1c1ccccc1 (configuration not stated),16µM*,-16%,13µM*,-3%,3%,u
Cn1c(CNC(=O)CC[C@H]2NC(=O)c3ccccc3NC2=O)nc2ccccc21,x,x,x,x,x,14%
Cc1ccc(N(CC(=O)NCC2CCCO2)S(=O)(=O)c2ccccc2)cc1 (configuration not stated),x,x,x,x,x,-1%
O=C(NCCc1csc(-c2cccnc2)n1)c1cccc2ccccc12,23µM*,-3%,16µM*,u,u,10%
COc1ccc(C)cc1NC(=O)CSc1nnc(COc2ccc(C)cc2)n1Cc1ccco1,u,-1%,u,u,u,-24%
Cc1cccc(N2CCN(C(=O)CCCn3c(=S)[nH]c4cc5c(cc4c3=O)OCO5)CC2)c1C,u,4.5µM*,u,3.2µM*,10µM*,0%
Cc1ccccc1NC(=O)COc1ccc2oc3c(c2c1)CCCC3,18µM*,x,16µM*,x,x,-20%
O=C(CCNc1ccc(F)cc1)c1cccc([N+](=O)[O-])c1,23µM*,u,16µM*,13µM*,25%,0%
CCc1ccc(N2CN(Cc3ccco3)CNC2=S)cc1,u,u,18%,3.5µM*,-13%,u
Cc1nc(C(=O)O)cc2c1[nH]c1ccccc12,u,x,-14%,x,3%,u
O=C(/C=C/c1ccccc1O)c1ccccc1Cl,x,x,x,x,x,-43%
Cc1nn(CC(=O)N2CCCCCC2)c(C)c1S(=O)(=O)NC(C)(C)C,x,x,x,x,x,-16%
CCC(=O)N1CCc2cc(Br)cc(S(=O)(=O)N3CCN(c4ccccc4OC)CC3)c21,23µM*,x,u,x,x,-25%
COc1ccc(-c2cc3nc(CCl)[nH]c(=O)c3s2)cc1,4.1µM*,10µM*,4.6µM*,u,u,u
CN(C)C(=O)c1c(NC(=O)c2ccccc2)sc2c1CCC(C(C)(C)C)C2 (configuration not stated),x,x,x,x,x,12%
O=C/C=C/c1ccccc1[N+](=O)[O-],x,x,x,x,x,-30%
CC(C)CCNC(=O)c1ccc(Cn2c(=S)[nH]c3ccccc3c2=O)cc1,-24%,u,-9%,u,-8%,127%
COCC(C)n1c(COc2ccccc2F)nnc1SCc1ccc(C(C)(C)C)cc1 (configuration not stated),x,x,x,x,x,-25%
Cc1ccc(NCC(=O)Nc2cccc(F)c2)cc1S(=O)(=O)N1CCCCCC1,16µM*,u,u,u,14%,-5%
Cc1c2ccncc2cc2c1[nH]c1ccccc12,6.5µM*,x,5.8µM*,x,x,0%
Cc1cc(C(=O)N/N=C/c2ccc3c(c2)OCO3)c(C)o1,u,1%,-10%,u,u,-1%

# Screens from PubChem.
